The structures appear in SMILES notation. This is part of a sample that, as a whole, favours compounds with a hit. Of some 83,000 tested, about 20% had one in any assay.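 Single-concentration screen, 48 h exposure, 96-well plates. Endpoint: percent growth. Below 10 = active.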 Activity calls are given as the source filed them.

The experiment concerns SK-MEL-28 melanoma. Kind of experiment: NCI-60 one-dose screen, 48 h (100 = growth as untreated, 0 = no growth, -100 = all killed). As to conditions: 10 µM unless noted. On the procedure:
Growth inhibition of the SK-MEL-28 human tumor cell line is measured as a screen for anti-cancer activity. Cells are grown in 96 well plates and exposed to the test compound for 48 hours. Compounds are tested at a single concentration, which is 10^-5 M for most compounds. The reported endpoint is percent growth (GI% or GIPRCNT), where numbers from 0 - 100% represent growth inhibition, and numbers from -100% - 0 represent cell death. For example, a value of 40 represents 60% growth inhibition. A value of 0 means no net growth occurred over the course of the experiment. A value of -40 indicates 40% of cells at the beginning of the experiment died by the end of the experiment. A value of -100 means all cells are dead at the end of the experiment.
NCI-60 Human Tumor Cell Lines Screen was performed using the standard one-dose NCI protocol, which is described in more detail at https://dtp.cancer.gov/discovery_development/nci-60/default.htm.
Compounds with GIPRCNT values below 10 were considered active. Activity score was based on GIPRCNT using the following formula: […]
Score is 0 for GIPRCNT values of 100 or above, 50 for GIPRCNT values of 0, and 100 for GIPRCNT values of -100.
For the compound `Cc1ccc(/C=C2\CN(C(=O)CCN3CCC(=NO)CC3)C/C(=C\c3ccc(C)cc3)C2=O)cc1`, the growth was -17.5% (active).
With `O=C([O][Sn]([O]C(=O)c1ccccn1)([c]1ccccc1)[c]1ccccc1)c1ccccn1`, the growth is 98.1% (inactive).
Take `Cc1ccc(NS(=O)(=O)c2cc(C)ccc2C)cc1`: the growth is 61.5% (inactive).
As for `CCN1C(=O)N(CC)C2C1NN=c1s/c(=C\c3cccnc3)c(=O)n12` (stereo not given), the figure is 51.8% (inactive).
Take `O=C1/C(=C/c2ccccc2)CN(C(=O)CCN2CCC(=NO)CC2)C/C1=C\c1ccccc1`: the growth was -27.4% (active).
On to `Cc1[nH]c2ccc(F)cc2c1CCNC(=O)C1CCN(C(=O)c2ccccc2)C1` (stereo not given), for which the growth is 95.1% [25 µM] (inactive).
Turning to `Cc1ccc(S(=O)(=O)NC(=O)n2cc(-c3ccncc3)c(-c3ccc(Cl)c(O)c3)n2)cc1`, the growth was 130% (inactive).
As for `COc1ccc(C(=O)n2nc(/C=C/c3ccc(O)c(OC)c3)cc2/C=C/c2ccc(O)c(OC)c2)cc1`, the figure is -8.32% (active).
On to `Cc1ccc(S(=O)(=O)NCCNc2nccc(-c3c(-c4cccc(N)c4)nc4sccn34)n2)cc1`, for which the growth was 107% (inactive).
`CN(C)CCN1C(=O)c2ccc3c4c(ccc(c24)C1=O)C(=O)N(CCN=C=S)C3=O`: the growth is -87.7% (active).
With `O=C(O)c1cn(C2CC2)c2cc(N3CCN(C(=O)/C=C/c4ccc(Cl)cc4)CC3)c(F)cc2c1=O`, the growth was 66.5% (inactive).
As for `CC(=O)Oc1cccc(S(=O)(=O)n2cc(C(=O)C(=O)Nc3ccncc3)c3ccccc32)c1`, the figure is 104% (inactive).
For `O=C1C2(c3ccccc3)C(c3ccccc3)=C(c3ccccc3)C1(c1ccccc1)C1CC=CC12` (stereo not given), the growth was 108% (inactive).
Consider `O=C(Nc1ccncc1)C(=O)c1cn(S(=O)(=O)c2ccc(Cl)cc2)c2ccccc12`, for which the growth is 46.4% (inactive).
As for `O=[N+]([O-])c1cccc(-c2nc3sccn3c2-c2ccnc(NCCCNS(=O)(=O)c3ccc(C(F)(F)F)cc3)n2)c1`, the figure is 49.8% (inactive); as for `C/C(=C\c1ccc(OCC(=O)O)c(Cl)c1Cl)[N+](=O)[O-]`, 118% (inactive).
As for `O=C1C(Cl)=C(Nc2ccccn2)C(=O)c2ccccc21`, the figure is 34.8% (inactive); as for `OB(O)c1cccc(-c2nc3ccc4[nH]ncc4c3c3c2CCCC3)c1F`, 92.5% (inactive); as for `N=c1ccc2nc3ccc(N)cc3sc-2c1`, 57.1% (inactive).
`O=C(Nc1cccc(-n2cc(-c3ccncc3)c(-c3ccc(Cl)c(O)c3)n2)c1)c1ccccc1`: the growth is 48.1% (inactive).
As for `Cc1cccc(/C=N/Nc2cc(C)c3cccc(C)c3n2)n1`, the growth was 94.8% (inactive).
Regarding `COc1ccc(S(=O)(=O)NCCCNc2nccc(-n3ccc4cccnc43)n2)cc1`, the growth is 104% (inactive).
On to `Nc1cccc(-c2nc3sccn3c2-c2ccnc(NCCNS(=O)(=O)c3ccc(C(F)(F)F)cc3)n2)c1`, for which the growth was 82.2% (inactive).
For `N[C@H]1CN(C(=O)c2cc3cc(Br)c(F)c(F)c3[nH]2)C[C@@H]1O`, the growth was 106% (inactive).
As for `COc1cc2c(cc1OCCCN1CCN(CCCn3c4ccccc4c4ccccc43)CC1)N=C[C@@H]1CCCN1C2=O`, the figure is -98.3% (active); as for `COc1ccc2c(c1)C(c1cc(OC)c3c(c1)OCO3)C1=C(COC1=O)N2` (stereo not given), 60% (inactive).
Consider `Cc1ccc(Nc2nnc(-c3ccc(Cl)cc3)o2)c(C)c1`, for which the growth was 76.8% (inactive).
In the case of `COc1cccc(-c2nc3sccn3c2-c2ccnc(NCCCNS(=O)(=O)c3ccc(C(F)(F)F)cc3)c2)c1`, the growth was 72.4% (inactive).
`NC(=O)CCCN1C/C(=C\c2ccccc2)C(=O)c2ccccc21`: the growth was 95.7% (inactive).
As to `CCCCCCCC[C@@H](O)CC(=O)N[C@@H](CC(N)=O)C(=O)N[C@@H](CCC(N)=O)C(=O)N[C@@H](CC(=O)c1cc(C)cc(O)c1C(=O)c1c(O)cccc1O)CC(C)C`, the growth was 28.5% (inactive).
As for `O=C(/C=C/c1c[nH]c2ccccc12)c1ccc(O)c(CN2CCN(c3ccc(F)cc3)CC2)c1`, the growth was 107% (inactive).
For the compound `Nc1nc(=O)c2ccccc2s1`, the growth is 121% (inactive).
As for `Nc1nnc(-c2ccc3ccccc3c2O)o1`, the figure is 97.8% (inactive).
As to `COc1ccc2c(c1)NC1=C(C(=O)OC1)C2c1cc(OC)c2c(c1)OCO2` (stereo not given), the growth was 66.9% (inactive).
As to `CCC1=CCC[C@@]2(C)CCC[C@@]3(C)CCCC(C)(C)[C@]1([O-])[O+]32`, the growth was 96.8% (inactive).
For `Cc1nc2ncccc2nc1Nc1ccc(S(=O)(=O)Nc2cncs2)cc1`, the growth was 110% (inactive).
Turning to `O=[N+]([O-])c1cnc(Sc2ccncn2)s1`, the growth is -61% (active).
As for `Cc1cc(C)n(-c2nnc3n2N=C(c2ccc(-c4ccccc4)cc2)CS3)n1`, the growth was 52.7% (inactive).
For the compound `C=C1C(=O)O[C@H]2[C@H]1CC/C(COC(=O)NCc1ccccc1OC)=C\CC[C@@]1(C)O[C@@H]21`, the growth is 47.5% (inactive).
Take `Fc1ccc(Nc2nc(NCCNc3ccnc4cc(Cl)ccc34)nc(N3CCOCC3)n2)cc1`: the growth was -98.5% (active).

The values are drawn from PubChem BioAssay (NCI).
